From PubChem BioAssay (EPA / NIEHS)
More than one record can exist for a structure, and the calls need not agree. Calls of active or inactive are those of the source. Rule for the calls: active = hit-call score of the fitted dose curve at least 0.9, where 1 is the maximum; inactive = score below 0.9.

read-out: Collagen III, COL3A1 (gene 1281); test: BSK_hDFCGF_CollagenIII: BioMAP Diversity Plus: hDFCGF Assay for Collagen III Biomarker Activity (AID 2283056); conditions: primary human foreskin fibroblasts; actives raise or lower the signal
Method: BSK_hDFCGF is a cell-based, multiplexed-readout assay that uses foreskin fibroblast, a human skin primary cell, with measurements taken at 24 hours after chemical dosing in a 96-well plate.BSK_hDFCGF_CollagenIII is an assay component measured in the BSK_hDFCGF assay. It measures Collagen antibody related to regulation of gene expression using ELISA technology.Data from the assay component BSK_hDFCGF_CollagenIII was analyzed into 1 assay endpoint. This assay endpoint, BSK_hDFCGF_CollagenIII, was analyzed with bidirectional fitting relative to DMSO as the negative control and baseline of activity. Using a type of binding reporter, gain or loss-of-signal activity can be used to understand changes in the signaling as they relate to the gene COL3A1. Furthermore, this assay endpoint can be referred to as a primary readout, because this assay has produced multiple assay endpoints where this one serves a signaling function. To generalize the intended target to other relatable targets, this assay endpoint is annotated to the cell adhesion molecules intended target family, where the subfamily is collagen.
The levels of cell surface (or secreted, indicated by the prefix "s") biomarker endpoints were measured by ELISA. Overt cytotoxicity to cells in confluent adherent cultures (all systems other than the BT system) was assessed by measuring total protein levels using sulforhodamine B (SRB) staining in parallel cultures at the time of biomarker measurements, indicated as SRB endpoints. For proliferation assays for adherent cell types, individual cell types are cultured at sub-confluence and relative cell numbers quantified by SRB staining at time points optimized for each system (48 h: 3C and CASM3C systems; 72 h: BT and HDF3CGF systems; 96 h: SAg system). SRB was performed by staining cells with 0.1% SRB after fixation with 10% TCA and reading wells at 560 nm.Viability and proliferation of PBMC (T cells) was quantified by Alamar Blue reduction for the SAg and BT systems. For PBMC viability (referred to as PBMC Cytotoxicity within the assay endpoint names), cells were plated (75,000/well in a 96-well plate) and then chemical samples added for 1 h before addition of activators, SEB and TSST-1 (20 ng/mL final concentration each). Cells were incubated for 90 h. Then, Alamar Blue (20 uL/well) (Invitrogen, Cat DAL1100) was added for 6 h, and the plates were read with a fluorescence microplate reader at 546/580 nm (excitation/emission). For PBMC proliferation, cells were plated and activated as above but incubated for only 16 h prior to addition of Alamar Blue. Plates were read after 6 h.

Row | Compound | outcome | AC50
1 | O=C(NC(=O)c1c(F)cccc1F)Nc1ccc(OC(F)(F)C(F)OC(F)(F)F)c(Cl)c1 (stereo not given) | inactive | –
2 | COP(=S)(OC)Oc1ccc(SC)c(C)c1 | inactive | –
3 | Clc1ccccc1-c1nnc(-c2ccccc2Cl)nn1 | – | 3 µM (active)
4 | ClC1C(Cl)C(Cl)C(Cl)C(Cl)C1Cl (stereo not given) | inactive | 20 µM (active)
5 | C#CCN1C(=O)COc2cc(F)c(N3C(=O)C4=C(CCCC4)C3=O)cc21 | inactive | –
6 | [2H]C1([2H])[n+]2ccccc2-c2cccc[n+]2C1([2H])[2H] | – | 1.16 µM (active)
7 | CCCN(CCC)c1c([N+](=O)[O-])cc(C(F)(F)F)cc1[N+](=O)[O-] | inactive | –
8 | Oc1cc(Cl)ccc1Oc1ccc(Cl)cc1Cl | – | 7.46 µM (active) [middle of 4 runs]
9 | CCOc1nc(NC)nc(NC(=O)NS(=O)(=O)c2ccccc2C(=O)OC)n1 | inactive | –
10 | CC1(c2ccc(Oc3ccccc3)cc2)OC(=O)N(Nc2ccccc2)C1=O (stereo not given) | inactive | –
11 | CN1CSC(=S)N(C)C1 | inactive | –
12 | CC(C)N(C(=O)COc1nnc(C(F)(F)F)s1)c1ccc(F)cc1 | inactive | –
13 | CCOCN(C(=O)CCl)c1c(C)cccc1CC | – | 8.23 µM (active)
14 | O=S1OCC2C(CO1)C1(Cl)C(Cl)=C(Cl)C2(Cl)C1(Cl)Cl (stereo not given) | – | 22.5 µM (active)
15 | O=[N+]([O-])c1c(Cl)c(Cl)c(Cl)c(Cl)c1Cl | – | 14.9 µM (active)
16 | CCS(=O)(=O)c1cccnc1S(=O)(=O)NC(=O)Nc1nc(OC)cc(OC)n1 | inactive | –
17 | OCCOc1ccccc1 | inactive | –
18 | COP(=S)(OC)Oc1ccc([N+](=O)[O-])cc1 | – | 16.6 µM (active)
19 | COC(=O)c1ccccc1CS(=O)(=O)NC(=O)Nc1nc(OC)cc(OC)n1 | inactive | –
20 | CC(C)(C)C(O)C(Oc1ccc(Cl)cc1)n1cncn1 (stereo not given) | inactive | –

Row | Compound | outcome | AC50
21 | CCN(CC)C(=O)SCc1ccc(Cl)cc1 | inactive | –
22 | CCC(C)(NC(=O)c1cc(Cl)c(C)c(Cl)c1)C(=O)CCl (stereo not given) | – | 11.3 µM (active)
23 | Cc1[nH]c(=O)n(C(C)(C)C)c(=O)c1Cl | inactive | –
24 | N#CN | inactive | –
25 | CC(C)(C)C(O)/C(=C\c1ccc(Cl)cc1Cl)n1cncn1 (stereo not given) | inactive | –
26 | CCOC1Oc2ccc(OS(C)(=O)=O)cc2C1(C)C (stereo not given) | inactive | –
27 | CCC(C)Nc1c([N+](=O)[O-])cc(C(C)(C)C)cc1[N+](=O)[O-] (stereo not given) | inactive | –
28 | COc1cc(OC)nc(NC(=O)NS(=O)(=O)c2cc(NC=O)ccc2C(=O)N(C)C)n1 | inactive | –
29 | CC(C)OC(=O)Nc1cccc(Cl)c1 | inactive | –
30 | CNC(=O)/C=C(\C)OP(=O)(OC)OC | inactive | –
31 | COC(=O)c1ccccc1S(=O)(=O)NC(=O)N(C)c1nc(C)nc(OC)n1 | inactive | –
32 | CCCN(CCOc1c(Cl)cc(Cl)cc1Cl)C(=O)n1ccnc1 | – | 31.1 µM (active)
33 | COP(=O)(OC)OC=C(Cl)Cl | inactive | –
34 | CCC(C)(C)C(=O)OC1=C(c2ccc(Cl)cc2Cl)C(=O)OC12CCCCC2 | – | 5.74 µM (active)
35 | CC1(C)C(C=C(Cl)Cl)C1C(=O)OC(C#N)c1ccc(F)c(Oc2ccccc2)c1 (stereo not given) | – | 0.189 µM (active)
36 | CCc1ccc(C(=O)NN(C(=O)c2cc(C)cc(C)c2)C(C)(C)C)cc1 | inactive | –
37 | O=C(O)CCCOc1ccc(Cl)cc1Cl | inactive | –
38 | O=C(O)COc1ccc(Cl)cc1Cl | inactive | –
39 | Cc1cc(C)nc(NC(=O)NS(=O)(=O)c2ccccc2C(=O)OC2COC2)n1 | inactive | –
